From PubChem BioAssay (NCI) come the findings set out here.

SMILES strings stand for the structures. Compounds without any hit were thinned out: in the full panel of roughly 83,000, 20% have a hit.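 How to read the values: 0–100, growth inhibition (40 = 60% inhibited); 0, no net growth; -100 to 0, cell death (-40 = 40% of starting cells died; -100 = all dead).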 A number with no mark means an inactive call. Calls of active or inactive are those of the source. How the source made its calls: active means growth percent below 10; inactive means the rest.

The test system of the first test is SK-MEL-2 melanoma. Description: NCI-60 one-dose screen, 48 h (100 = growth as untreated, 0 = no growth, -100 = all killed). The following applies: 10 µM unless noted.
Consider `COC(=O)[C@]12CC[C@@H](C)[C@H](C)[C@@H]1C1=CC[C@@H]3[C@@]4(C)C(C=O)=C[C@@](C)(COC(=O)c5ccco5)[C@@H]4C(=O)C[C@@]3(C)[C@]1(C)CC2`, for which the growth was -31.8% (active).

Take `COc1cccc(C(=O)NCCNc2cc(-c3cn(-c4ccccc4)nc3-c3cccc(OC)c3)ccn2)c1`: the growth is 57.2%.

As to `O=C(O)C1CCC(=O)N1C(=O)OCc1ccccc1` (centres undefined), the growth was 103%.

In the case of `Cc1cc(NCc2cc(Nc3ccnc4cc(Cl)ccc34)ccc2F)nc(N2CCCC2)n1`, the growth is 93.5%.

As for `COC(=O)[C@]12CC[C@@H](C)[C@H](C)[C@@H]1C1=CC[C@@H]3[C@@]4(C)C(C=O)=C[C@@](C)(COC(=O)c5ccco5)C4=CC[C@@]3(C)[C@]1(C)CC2`, the growth is -42.1% (active).

On to `CC(CCc1ccc(Cl)c(Cl)c1)NCc1ccc(C(C)(C)C)cc1` (centres undefined), for which the growth is 105%.

Turning to `Cc1ccc2nc3ccccc3c(NCc3ccccc3)c2c1`, the growth is 100%.

For the compound `COc1cc(-c2nc(N3CCN(C)CC3)c3ccccc3n2)cc(OC)c1OC`, the growth was 81.2%.

As for `CCn1c(C)nc2cc(C(N)=O)ccc21`, the growth is 96%.

`CN(C)CC1C(=O)O[C@H]2[C@H]1CC/C(COC(=O)c1cc3ccccc3[nH]1)=C\CC[C@@]1(C)O[C@@H]21` (some centres undefined): the growth is -55% (active).

On to `CN1CCN(CCCOc2ccc3nc(Nc4ccc(F)c(F)c4)ccc3c2)CC1`, for which the growth is 54.4%.

Take `COc1cccc(-c2nn(-c3ccccc3)cc2-c2ccnc(NCCCNC(=O)c3cccc(C(F)(F)F)c3)c2)c1`: the growth is 33.4%.

`COc1ccc(-c2cc(-c3cc(OC)ccc3OC)nc(SCC(=O)c3ccccc3)c2C#N)cc1`: the growth is 89.6%.

In the case of `Cc1ccc(Cl)c(NS(=O)(=O)c2ccc(-c3cnc(C4CC4)o3)cc2)c1`, the growth was 56.9%.

In the case of `COc1cccc(-c2nn(-c3ccccc3)cc2-c2ccnc(NCCNC(=O)c3ccccc3)c2)c1`, the growth is 84.7%.

On to `Cc1cc(N2CCCC2)nc(NCc2cc(Nc3ccnc4cc(Cl)ccc34)ccc2F)n1`, for which the growth was -79.6% (active).

Turning to `COc1cccc(-c2nn(-c3ccccc3)cc2-c2ccnc(NCCNC(=O)Nc3ccccc3)c2)c1`, the growth was 46.8%.

Regarding `CC(C)CCC[C@@H](C)[C@H]1CC[C@H]2[C@@H](Nc3ccc(O)cc3)CCC[C@]12C`, the growth was 86.1%.

With `COc1cc(-c2nn(-c3ccccc3)cc2-c2ccnc(NCCNS(=O)(=O)c3ccc(Cl)cc3)n2)ccc1Cl`, the growth is 61.2%.

In the case of `CCCCn1c(=O)c2c(nc3n2CCCN3CCc2ccc(OCC(=O)NCCN(CC)CC)cc2)n(CCCC)c1=O`, the growth was 73.8%.

For `COC(=O)CCC1=C(C)C2=NC1=CC1=NC(=CC3=NC(=Cc4[nH]c(/c(=C(/C)O)c4C)=C2)C(C(C)=O)=C3C)C(C)=C1CCC(=O)OC`, the growth was 102%.

`N[C@@H](CCCCNCC(=O)O)C(=O)O`: the growth is 115%.

As to `O=C(c1ccc(Nc2nccc(NCCCCNc3ccnc4cc(Cl)ccc34)n2)cc1)N1CCCCC1`, the growth is 68.7%.

Consider `Cc1ccc(NCCN(C)C)c2c(=O)c3ccccc3sc12`, for which the growth is 71.9%.

With `Cc1cc(NCCCCNc2ccnc3cc(Cl)ccc23)nc(Nc2ccc(C(=O)N3CCCC3)cc2)n1`, the growth is 91.2%.

In the case of `CC(C)(C)n1cc(-c2ccnc(NCCCNS(=O)(=O)c3ccccc3)c2)c(-c2ccccc2)n1`, the growth was 98.7%.

As to `Fc1ccc(CNc2c3ccccc3nc3ccccc23)cc1F`, the growth was 89.4%.

For `c1c[nH]c(CNC2CCCCC2)c1`, the growth was 115%.

Take `COc1cccc(-c2nn(-c3ccccc3)cc2-c2ccnc(NCCNC(=O)Nc3cccc(C(F)(F)F)c3)c2)c1`: the growth is -25.2% (active).

Regarding `O=C(NCCCNc1cc(-c2cn(-c3ccccc3)nc2-c2cccc(O)c2)ccn1)c1ccc(F)cc1`, the growth was -8.95% (active).

`Cc1cc(NCc2cc(Nc3ccnc4cc(Cl)ccc34)ccc2F)nc(Cl)n1`: the growth was 54.6%.

Regarding `NC(=O)c1ccc[n+](Cc2ccc(Cl)cc2Cl)c1`, the growth was 95.7%.

For `Cc1cc(Cl)nc(NCc2cc(Nc3ccnc4cc(Cl)ccc34)ccc2F)n1`, the growth is 77.1%.

Consider `COc1ccc(-c2ccc3c(c2)sc2nc(-c4ccc(F)cc4)cn23)cc1`, for which the growth is 73.4%.

Regarding `O=C(NCCCNc1cc(-c2cn(-c3ccccc3)nc2-c2cccc(O)c2)ccn1)c1ccccc1`, the growth was 26.8%.

In the case of `FC(F)(F)c1cc(Nc2ccc3cc(OCCCN4CCOCC4)ccc3n2)ccc1Cl`, the growth is 46%.

Regarding `COC(=O)[C@]12CC[C@@H](C)[C@H](C)[C@@H]1C1=CC[C@@H]3[C@@]4(C)C(C=O)=C[C@@](C)(COC(C)=O)C4=CC[C@@]3(C)[C@]1(C)CC2`, the growth is -45.1% (active).

The next test deals with EKVX NSCLC. Described as above. The following applies: 10 µM unless noted.
For `COC(=O)[C@]12CC[C@@H](C)[C@H](C)[C@@H]1C1=CC[C@@H]3[C@@]4(C)C(C=O)=C[C@@](C)(COC(=O)c5ccco5)[C@@H]4C(=O)C[C@@]3(C)[C@]1(C)CC2`, the growth is 38.3%.

For the compound `COc1cccc(C(=O)NCCNc2cc(-c3cn(-c4ccccc4)nc3-c3cccc(OC)c3)ccn2)c1`, the growth is 69%.

Regarding `O=C(O)C1CCC(=O)N1C(=O)OCc1ccccc1` (centres undefined), the growth is 97.8%.

`Cc1cc(NCc2cc(Nc3ccnc4cc(Cl)ccc34)ccc2F)nc(N2CCCC2)n1`: the growth was 17.3%.

As for `COC(=O)[C@]12CC[C@@H](C)[C@H](C)[C@@H]1C1=CC[C@@H]3[C@@]4(C)C(C=O)=C[C@@](C)(COC(=O)c5ccco5)C4=CC[C@@]3(C)[C@]1(C)CC2`, the growth is 11%.

As to `CC(CCc1ccc(Cl)c(Cl)c1)NCc1ccc(C(C)(C)C)cc1` (centres undefined), the growth was 102%.

Turning to `Cc1ccc2nc3ccccc3c(NCc3ccccc3)c2c1`, the growth was 49.6%.

As for `COc1cc(-c2nc(N3CCN(C)CC3)c3ccccc3n2)cc(OC)c1OC`, the growth was 67.2%.

As for `CCn1c(C)nc2cc(C(N)=O)ccc21`, the growth is 142%.

Turning to `CN(C)CC1C(=O)O[C@H]2[C@H]1CC/C(COC(=O)c1cc3ccccc3[nH]1)=C\CC[C@@]1(C)O[C@@H]21` (some centres undefined), the growth was -27.4% (active).

Consider `CN1CCN(CCCOc2ccc3nc(Nc4ccc(F)c(F)c4)ccc3c2)CC1`, for which the growth is 61.7%.

With `COc1cccc(-c2nn(-c3ccccc3)cc2-c2ccnc(NCCCNC(=O)c3cccc(C(F)(F)F)c3)c2)c1`, the growth was 48.9%.

As for `COc1ccc(-c2cc(-c3cc(OC)ccc3OC)nc(SCC(=O)c3ccccc3)c2C#N)cc1`, the growth is 100%.

`Cc1ccc(Cl)c(NS(=O)(=O)c2ccc(-c3cnc(C4CC4)o3)cc2)c1`: the growth was 31.4%.

Consider `COc1cccc(-c2nn(-c3ccccc3)cc2-c2ccnc(NCCNC(=O)c3ccccc3)c2)c1`, for which the growth was 66.6%.

Turning to `Cc1cc(N2CCCC2)nc(NCc2cc(Nc3ccnc4cc(Cl)ccc34)ccc2F)n1`, the growth was 11.1%.

`COc1cccc(-c2nn(-c3ccccc3)cc2-c2ccnc(NCCNC(=O)Nc3ccccc3)c2)c1`: the growth is 71.1%.

Take `CC(C)CCC[C@@H](C)[C@H]1CC[C@H]2[C@@H](Nc3ccc(O)cc3)CCC[C@]12C`: the growth is 109%.

Take `COc1cc(-c2nn(-c3ccccc3)cc2-c2ccnc(NCCNS(=O)(=O)c3ccc(Cl)cc3)n2)ccc1Cl`: the growth was 37%.

Turning to `CCCCn1c(=O)c2c(nc3n2CCCN3CCc2ccc(OCC(=O)NCCN(CC)CC)cc2)n(CCCC)c1=O`, the growth was 70.5%.

Turning to `COC(=O)CCC1=C(C)C2=NC1=CC1=NC(=CC3=NC(=Cc4[nH]c(/c(=C(/C)O)c4C)=C2)C(C(C)=O)=C3C)C(C)=C1CCC(=O)OC`, the growth is 99.7%.

On to `N[C@@H](CCCCNCC(=O)O)C(=O)O`, for which the growth was 96.9%.

For `O=C(c1ccc(Nc2nccc(NCCCCNc3ccnc4cc(Cl)ccc34)n2)cc1)N1CCCCC1`, the growth was 67.5%.

Turning to `Cc1ccc(NCCN(C)C)c2c(=O)c3ccccc3sc12`, the growth was 49.4%.

With `Cc1cc(NCCCCNc2ccnc3cc(Cl)ccc23)nc(Nc2ccc(C(=O)N3CCCC3)cc2)n1`, the growth is 79%.

As to `CC(C)(C)n1cc(-c2ccnc(NCCCNS(=O)(=O)c3ccccc3)c2)c(-c2ccccc2)n1`, the growth was 70.7%.

`Fc1ccc(CNc2c3ccccc3nc3ccccc23)cc1F`: the growth was 35.4%.

`c1c[nH]c(CNC2CCCCC2)c1`: the growth is 108%.

For the compound `COc1cccc(-c2nn(-c3ccccc3)cc2-c2ccnc(NCCNC(=O)Nc3cccc(C(F)(F)F)c3)c2)c1`, the growth was 45.1%.

As for `O=C(NCCCNc1cc(-c2cn(-c3ccccc3)nc2-c2cccc(O)c2)ccn1)c1ccc(F)cc1`, the growth was 48.2%.

With `Cc1cc(NCc2cc(Nc3ccnc4cc(Cl)ccc34)ccc2F)nc(Cl)n1`, the growth was 39.4%.

With `NC(=O)c1ccc[n+](Cc2ccc(Cl)cc2Cl)c1`, the growth is 107%.

Consider `Cc1cc(Cl)nc(NCc2cc(Nc3ccnc4cc(Cl)ccc34)ccc2F)n1`, for which the growth is 68.1%.

With `COc1ccc(-c2ccc3c(c2)sc2nc(-c4ccc(F)cc4)cn23)cc1`, the growth was 82.6%.

On to `O=C(NCCCNc1cc(-c2cn(-c3ccccc3)nc2-c2cccc(O)c2)ccn1)c1ccccc1`, for which the growth is 47.6%.

Turning to `FC(F)(F)c1cc(Nc2ccc3cc(OCCCN4CCOCC4)ccc3n2)ccc1Cl`, the growth is 62.2%.

`COC(=O)[C@]12CC[C@@H](C)[C@H](C)[C@@H]1C1=CC[C@@H]3[C@@]4(C)C(C=O)=C[C@@](C)(COC(C)=O)C4=CC[C@@]3(C)[C@]1(C)CC2`: the growth was 12.7%.
